Structures can show the parent of a compound that is named as a salt.
test system: Saccharomyces cerevisiae BY4741 SeMeCo community; experiment: z-score of subpopulation abundance vs DMSO median, subpopulation auxotrophic for L; higher = larger share of this subpopulation than in DMSO controls; details: 10 µM; 24 h; SM minimal medium; subpopulation (auxotrophy): L
Experimental: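 Fluorescent four-plasmid SeMeCo (self-establishing metabolically cooperating S. cerevisiae BY4741 community; plasmids pH-mRuby2, pL-mWasabi, pU-eCFP, pM-TagRFP657) was grown 24 h in minimal SM medium with each Selleck FDA-approved drug at 10 µM in 384-well plates. Cells were fixed and imaged by high-content confocal microscopy. For each auxotrophic subpopulation (and the prototroph), a z-score gives the deviation from the DMSO vehicle-control population median.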

Structure (SMILES)	z-score of subpopulation abundance
Cc1c(Cl)cccc1Nc1ccccc1C(=O)O [Tolfenamic Acid]	-2.08
Nc1ccc(S(=O)(=O)NC(=O)c2ccccc2)cc1 [Sulfabenzamide]	-0.13
CNCC[C@H](Oc1cccc2ccccc12)c1cccs1 [Duloxetine]	-1.31
C[C@H]1COc2c(N3CCN(C)CC3)c(F)cc3c(=O)c(C(=O)O)cn1c23 [Levofloxacin]	-0.45
CCC(=O)NS(=O)(=O)c1ccc(-c2c(-c3ccccc3)noc2C)cc1 [Parecoxib]	0.2
CCS(=O)(=O)CCn1c([N+](=O)[O-])cnc1C [Tinidazole]	0.1
COc1ccnc(C[S+]([O-])c2nc3cc(-n4cccc4)ccc3[nH]2)c1C (stereo not given) [Ilaprazole]	2.44
O=C1Nc2ccccc2C1=O [Isatin]	-0.04
CCCCN(CCCC)CC(O)c1cc(Cl)cc2c1-c1ccc(Cl)cc1/C2=C/c1ccc(Cl)cc1 (stereo not given) [Lumefantrine]	-0.76
O=C1c2c(O)ccc(O)c2C(=O)c2c(NCCNCCO)ccc(NCCNCCO)c21 [Mitoxantrone 2HCl]	5.53
O=C(O)Cc1ccccc1Nc1c(Cl)cccc1Cl [Diclofenac Sodium]	-0.21
CN1C2CCCC1CC(NC(=O)c1nn(C)c3ccccc13)C2 (stereo not given) [Granisetron HCl]	0.65
O=C(c1ccccc1)c1ccc2n1CCC2C(=O)O (stereo not given) [Ketorolac tromethamine salt]	0.3
Clc1ccc(CCC(Cn2ccnc2)Sc2c(Cl)cccc2Cl)cc1 (stereo not given) [Butoconazole]	2.88
NS(=O)(=O)Cc1noc2ccccc12 [Zonisamide]	1.91
Clc1ccc(C(Cn2ccnc2)OCc2c(Cl)cccc2Cl)c(Cl)c1 (stereo not given) [Isoconazole nitrate]	-3.43
COc1cccc2c1C(=O)c1c(O)c3c(c(O)c1C2=O)C[C@@](O)(C(C)=O)C[C@@H]3O[C@H]1C[C@H](N)[C@H](O)[C@H](C)O1 [Daunorubicin HCl]	-1.28
O=C(O)Cc1ccccc1Nc1c(Cl)cccc1Cl [Diclofenac acid]	0.08
CN1C2CCC1CC(OC(=O)C(O)c1ccccc1)C2 (stereo not given) [Homatropine Bromide]	-0.11
CO[C@H]1O[C@@H]2O[C@@]3(C)CC[C@H]4[C@H](C)CC[C@@H]([C@H]1C)[C@@]24OO3 [Artemether]	-0.43

Structure (SMILES)	z-score of subpopulation abundance
CC[C@H](c1ccc(O)cc1)[C@@H](CC)c1ccc(O)cc1 [Hexestrol]	-0.78
CO[C@H]1C[C@@H]2CC[C@@H](C)[C@@](O)(O2)C(=O)C(=O)N2CCCC[C@H]2C(=O)O[C@H]([C@H](C)C[C@@H]2CC[C@@H](O)[C@H](OC)C2)CC(=O)[C@H](C)/C=C(\C)[C@@H](O)[C@@H](OC)C(=O)[C@H](C)C[C@H](C)/C=C/C=C/C=C/1C [Rapamycin (Sirolimus)]	-1.39
O=C(O[C@@H]1C[C@@H]2C[C@H]3C[C@H](C1)N2CC3=O)c1c[nH]c2ccccc12 [Dolasetron Mesylate]	-0.52
C[N+]1(C)[C@@H]2C[C@@H](OC(=O)C(O)(c3cccs3)c3cccs3)C[C@H]1[C@@H]1O[C@@H]12 [Tiotropium Bromide hydrate]	-0.76
CCOC(=O)C1=C[C@]2(CC)CCCN3CCc4c(n1c1ccccc41)[C@@H]32 [Vinpocetine]	0.01
OC[C@H]1O[C@H](OCC2O[C@@H](O)[C@H](O)[C@@H](O)[C@@H]2O)[C@H](O)[C@@H](O)[C@H]1O (stereo not given in full) [Melibiose]	0.1
CC(=O)O[C@H]1C[C@@]2(C)[C@@H](C[C@@H](O)[C@H]3[C@@]4(C)CC[C@@H](O)[C@@H](C)[C@@H]4CC[C@@]32C)/C1=C(\CCC=C(C)C)C(=O)O [Fusidate Sodium]	-0.11
O=C1C(N(CO)C(=O)NCO)N(CO)C(=O)N1CO (stereo not given) [Diazolidinyl urea]	0.77
Cc1c(C)c2c(c(C)c1O)CCC(C)(CCCC(C)CCCC(C)CCCC(C)C)O2 (stereo not given) [Vitamin E]	-0.8
CN(C)c1cc(NC(=O)CNC(C)(C)C)c(O)c2c1CC1CC3C(N(C)C)C(=O)C(C(N)=O)=C(O)C3(O)C(=O)C1=C2O (stereo not given) [Tigecycline]	-1.67
NC(=O)C(c1ccccc1)(c1ccccc1)[C@@H]1CCN(CCc2ccc3c(c2)CCO3)C1 [Darifenacin HBr]	-0.21
CC(C(O)c1ccc(O)cc1)N1CCC(Cc2ccccc2)CC1 (stereo not given) [Ifenprodil Tartrate]	-0.15
C#CCN[C@@H]1CCc2ccccc21 [Rasagiline Mesylate]	1.22
COC(=O)Nc1nc2cc([S+]([O-])c3ccccc3)ccc2[nH]1 (stereo not given) [Oxfendazole]	-1.92
CC/C=C(\C(=O)N[C@@H]1C(=O)N2C(C(=O)OCOC(=O)C(C)(C)C)=C(COC(N)=O)CS[C@H]12)c1csc(N)n1 [Cefcapene Pivoxil Hydrochloride]	0.38
O=C(c1ccc(OCCN2CCCCC2)cc1)c1c(-c2ccc(O)cc2)sc2cc(O)ccc12 [Raloxifene]	1.05
Cc1c(C(N)=O)cc([N+](=O)[O-])cc1[N+](=O)[O-] [Dinitolmide]	0.45
Cc1ccc(Sc2ccccc2N2CCNCC2)c(C)c1	-0.27
Cc1nccn1CC1CCc2c(c3ccccc3n2C)C1=O (stereo not given) [Ondansetron HCl]	-0.44
Cc1nccn1CC1CCc2c(c3ccccc3n2C)C1=O (stereo not given) [Ondansetron Hydrochloride Dihydrate]	-0.38

From the supplement of paper PMC8975748
